Data on one compound can be found in PubChem BioAssay (NCATS).

Inconclusive results are not listed. Active and inactive are the calls of the source. Unless noted, calls come from the whole dose curve; as a rule, active = well fitted curve in the direction sought with a large enough effect; inconclusive = small, poorly fitted or top-dose-only effect, or another doubt; inactive = no such curve, though single readings can be large; an effect the other way counts as inactive or inconclusive.

The nature of experiment [1]: qHTS Assay for Lipid Storage Modulators (AID 1519). Particulars: Drosophila S3 cells, BODIPY lipid droplet/cell ratio, laser cytometry; measured here: lipid channel max response; cells loaded with oleic acid. In a few lines: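 Cells seeded at 5,000 per well were treated with compounds over a concentration series and loaded with oleic acid (400 uM, as added). Lipid droplet fluorescence (488 nm excitation, 500-530 nm channel) was read by laser-scanning cytometry and normalized to 20 uM Triacsin C.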
A general note: qHTS replaces the single test concentration by a dilution series.

The target in experiment [2] is DNA repair nuclease/redox regulator APEX1 (Homo sapiens) (UniProt P27695). In words: qHTS Validation Assay for Inhibitors of the Human Apurinic/apyrimidinic Endonuclease 1 (APE1) (AID 1705;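 note: TAMRA fluorescence gain over two minutes as APE1 cuts a quenched THF abasic duplex; series mostly up to about 57 µM; % is set by controls: 0 for no effect and ±100 for the full control effect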). A digest of the protocol:
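qHTS, 1536-well. APE1 + cpd 15 min RT → 50 nM TAMRA/BHQ-2 THF-abasic dsDNA substrate → kinetic fluorescence, 3 reads/60 s; delta(read3−read1) = reaction progress. No-enzyme buffer = negative control.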

Experiment [3] is described as follows: Counterscreen for APE1 Inhibitors: Fluorescent Dye Displacement Validation Assay (AID 1707).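 Note: plate controls were ThO with dsDNA and no compound for no effect and ThO without dsDNA for full effect.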 In a few lines:
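Thiazole Orange (250 nM) bound to 50 nM TAMRA-labelled dsDNA with tetrahydrofuran abasic site; displacement by DNA-binding compounds lowers fluorescence. Buffer 50 mM Tris-HCl pH 7.5, 50 mM NaCl, 2 mM MgCl2, 0.01% Tween-20; endpoint read at 480/540 nm.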

The target of experiment [4] is Endonuclease 4 (Escherichia coli (strain K12)) (UniProt P0A6C1). In words: Counterscreen for APE1 Inhibitors: qHTS Validation Assay for Inhibitors of Endonuclease IV (AID 1708). Note: % is set by controls: 0 for no effect and ±100 for the full control effect. A digest of the protocol: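 Concentration-response counterscreen run identically to the APE1 assay: 15 min room-temperature preincubation of 2 nM enzyme with compound, reaction started with 50 nM quenched abasic DNA, progress taken from kinetic fluorescence.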
Background: A counterscreen serves to expose hits that act by an unwanted route or on another target.

Experiment [5] in a line: qHTS for differential inhibitors of proliferation of Plasmodium falciparum line 7G8 (AID 1815).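 Note: parasite growth measured after three days of incubation; plate controls were vehicle wells for no effect and reference inhibitor wells for full effect.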
Experiment [6] can be described thus: qHTS for differential inhibitors of proliferation of Plasmodium falciparum line GB4 (AID 1816).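 Note: parasite growth measured after 72 h incubation; 0% = vehicle DMSO and -100% = reference inhibitor.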 Particulars: Potency: Plasmodium falciparum GB4 proliferation inhibition.
A short description of experiment [7]: qHTS for differential inhibitors of proliferation of Plasmodium falciparum line D10 (AID 1877).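 Note: parasites grown with compound for 72 h before DNA staining; plate controls were vehicle wells for no effect and reference inhibitor wells for full effect.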
The nature of experiment [8]: qHTS for differential inhibitors of proliferation of Plasmodium falciparum line Dd2 (AID 1882).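 Note: series mostly up to about 29 µM; plate controls were DMSO vehicle for no effect and 0.29 µM artemisinin for full effect; nearly all actives have a fitted effect of over 65% in size.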 The following applies: Potency: Plasmodium falciparum Dd2 proliferation inhibition. A digest of the protocol:
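Dd2-infected erythrocytes (0.3% parasitemia, 2.5% hematocrit final) incubated with compound 72 h at 37 C, 5% CO2; lysed with saponin/Triton buffer containing SYBR Green I, incubated overnight in the dark, then read by fluorescence (485/535 nm). Normalized to 0.29 uM artemisinin and DMSO.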

For experiment [9], the target named is Ferritin light chain (Equus caballus) (UniProt P02791). The experiment is described as follows: qHTS Validation Assay for Identification of Novel General Anesthetics (AID 2323). Note: series mostly up to about 77 µM; % is set by controls: 0 for no effect and ±100 for the full control effect. A digest of the protocol: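 Fluorescence at 535 nm (excitation 380 nm) reported loss of 1-AMA binding to horse-spleen apoferritin (10 uM) in PBS with 50% saturated 1-aminoanthracene, after 10 min room-temperature incubation with compound; values from Hill fits of normalized response.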

Experiment [10] has as its target ATP-dependent DNA helicase Q1 (Homo sapiens) (UniProt P46063). In words: qHTS Validation Assay for Inhibitors of RecQ-Like Dna Helicase 1 (RECQ1) (AID 2353).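 Note: plate controls were DMSO vehicle for no effect and enzyme-free control for full effect.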 A digest of the protocol:
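50 nM RECQ1T1 preincubated 15 min with compound in Tris pH 8.0 buffer with MgCl2, DTT, Tween-20 and 2.5 ug/ml poly(dI-dC); started with 200 nM TAMRA/BHQ-2 forked duplex and 2 mM ATP. Unwinding read as fluorescence (525/598 nm), two reads 2 h apart.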

In experiment [11] the target is RecQ-like DNA helicase BLM (Homo sapiens) (UniProt P54132). The experiment is described as follows: qHTS Validation Assay for Inhibitors of Bloom's syndrome helicase (BLM) (AID 2364).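 Note: plate controls were DMSO vehicle for no effect and enzyme-free control for full effect.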 In a few lines:
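BLM 50 nM in 25 mM Tris-HCl pH 8.0, 5 mM NaCl, 2 mM MgCl2, 1 mM DTT, 0.01% Tween-20, 2.5 ug/ml poly(dI-dC); 15 min cpd preinc, RT. Start: 200 nM forked DNA + 2 mM ATP (final). TAMRA read, 2 reads 2 h apart.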

A short description of experiment [12]: Validation screen for small molecules that induce DNA re-replication in MCF 10A normal breast cells (AID 463097). Note: 0% is about no effect; nearly all actives have a fitted effect of over 60% in size. In a few lines: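 Image-based qHTS: normal breast cells are incubated with compound for 48 hr, stained with Hoechst, and scanned for total nuclear fluorescence. Compounds raising the fraction of nuclei with elevated DNA content count as re-replication inducers.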

Experiment [13] is described as follows: Quantitative high throughput screen for delayed death inhibitors of the malarial parasite plastid, 96 hour incubation (AID 488745). Note: series mostly up to about 29 µM; % is set by controls: 0 for no effect and ±100 for the full control effect; nearly all actives have a fitted effect of over 70% in size. In a few lines:
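Luciferase-expressing P. falciparum in erythrocytes (2% hematocrit, 0.1% parasitemia) incubated with compound for 96 h at 37 C, 5% CO2, in RPMI 1640 with 0.5% Albumax. Growth inhibition read as decreased luminescence.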

Experiment [14] concerns the target M-phase phosphoprotein 8 (Homo sapiens) (UniProt Q99549). In words: qHTS Validation Assay for Inhibitors for MPP8 Chromodomain Interactions with Methylated Histone Tails (AID 488949).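 Note: 50 nM MPP8 with 50 nM peptide preformed then compounds added for 30 min; AlphaScreen signal from MPP8 chromodomain bound to biotinylated H3K9me3 peptide; top concentration of the series differs between compounds; % is set by controls: 0 for no effect and ±100 for the full control effect; nearly all actives have a fitted effect of over 55% in size.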 In a few lines:
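50 nM MPP8 + 50 nM b-H3K9me3 peptide, PBS pH 7.4/0.01% Tween-20, 30 min RT; + cpd 30 min RT; + AlphaScreen donor/Ni-chelate acceptor beads 10 ug/mL final, 30 min dark; luminescence read.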

The target in experiment [15] is Thyrotropin receptor (Homo sapiens) (UniProt P16473). The experiment is described as follows: qHTS Assay for Antagonists of the Thyroid Stimulating Hormone Receptor (AID 488980). Note: series mostly up to about 58 µM; 0% is about no effect. In a few lines: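 Readout is cAMP by HTRF competition between cellular cAMP and cAMP-d2 for a cryptate-labelled antibody. Antagonism was assessed in TSHR-transfected HEK293 cells stimulated with 4 nM TSH (EC80, final) in the presence of RO 20-1724.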

Experiment [16] has as its target Thyrotropin-releasing hormone receptor (Homo sapiens) (UniProt P34981). In words: qHTS for Small Molecule Agonists and Allosteric Enhancers of Human TRH Receptor: Validation Screen for Agonists (AID 493127;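 active = calcium activation more than 3 SD above the typical response in the agonist read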; note: 0% is about no effect). The following applies: TRH receptor agonist cell assay; at 2 µM; stronger effect = higher value. In a few lines:
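TRHR cells loaded with fluo-8 calcium dye; FDSS kinetic fluorescence (Ex 480/Em 530) read at 1 s/cycle after 23 nL compound addition. Agonist-mode calcium response recorded before the 10 nM TRH (EC20) addition.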

Experiment [17] addresses Galactokinase (Homo sapiens) (UniProt P51570). The experiment is described as follows: qHTS Validation Assay for Inhibitors of Human Galactokinase (GALK) (AID 493189). Note: 0% is about no effect. A digest of the protocol: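 5 nM GALK / 100 uM galactose / 35 uM ATP, 20 mM HEPES pH8.0, 5 mM MgCl2, 60 mM NaCl, 1 mM DTT, 0.01% BSA (final). RT 1 h; Kinase-Glo Plus luminescence.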
A short description of experiment [18]: Validation screen for small molecules that induce DNA re-replication in SW480 colon adenocarcinoma cells (AID 504364). Note: 0% is about no effect. A digest of the protocol:
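SW480 cells (250/well) exposed 48 h at 37 C, 5% CO2, then Hoechst-stained 40 min. Nuclear DNA content imaged by fluorescence scanning (405 nm excitation, 500-530 nm emission); re-replication scored as increased nuclei with elevated intensity.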

Experiment [19] concerns Zika virus NS2B-NS3 protease. In words: Primary screen GU AMC qHTS for Zika virus inhibitors (AID 1347154).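 Note: 0% = no-inhibitor control and -100% = no-enzyme control; nearly all actives have a fitted effect of over 70% in size.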 A digest of the protocol:
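Unlinked Zika NS2B hydrophilic domain/NS3 protease domain noncovalent complex (25 nM final) in 10 mM Tris-HCl pH 8.0, 0.01% Tween 20, with AMC peptide substrate. Fluorescence (ex 340, em 450 nm) change over 15 min, room temperature; percent inhibition fitted to 4-parameter Hill equation.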

A short description of experiment [20]: Primary qHTS for small molecule stabilizers of the endoplasmic reticulum resident proteome: Secreted ER Calcium Modulated Protein (SERCaMP) assay (AID 1508630). Note: % is set by controls: 0 for no effect and ±100 for the full control effect. A digest of the protocol:
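GLuc-SERCaMP-expressing SH-SY5Y cells, pretreated 16 h with compound, are challenged with thapsigargin to empty ER calcium stores; after 4 h, coelenterazine is added directly to the medium and luminescence is imaged.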

Chain of ATP-dependent DNA helicase Q1 (Homo sapiens) (P46063 whole entry, looked up): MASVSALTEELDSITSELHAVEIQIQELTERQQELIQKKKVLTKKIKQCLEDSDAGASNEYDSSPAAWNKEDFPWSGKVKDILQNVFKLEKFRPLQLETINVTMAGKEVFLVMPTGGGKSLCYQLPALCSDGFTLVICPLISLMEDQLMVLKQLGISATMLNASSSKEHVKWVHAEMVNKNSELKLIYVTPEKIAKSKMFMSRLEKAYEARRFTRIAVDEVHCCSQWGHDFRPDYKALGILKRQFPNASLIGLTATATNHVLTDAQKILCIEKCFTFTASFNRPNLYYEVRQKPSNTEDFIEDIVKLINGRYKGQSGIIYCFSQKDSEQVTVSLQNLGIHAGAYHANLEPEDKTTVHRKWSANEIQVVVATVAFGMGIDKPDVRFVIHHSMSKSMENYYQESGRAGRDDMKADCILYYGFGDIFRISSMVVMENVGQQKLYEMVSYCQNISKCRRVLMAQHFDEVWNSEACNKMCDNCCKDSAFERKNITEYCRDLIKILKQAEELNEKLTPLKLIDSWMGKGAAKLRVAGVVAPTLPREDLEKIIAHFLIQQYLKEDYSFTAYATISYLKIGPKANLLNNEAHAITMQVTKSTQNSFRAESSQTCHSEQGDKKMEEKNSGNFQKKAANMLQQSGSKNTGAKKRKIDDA
Chain of Ferritin light chain (Equus caballus) (P02791 2-175 limits assumed): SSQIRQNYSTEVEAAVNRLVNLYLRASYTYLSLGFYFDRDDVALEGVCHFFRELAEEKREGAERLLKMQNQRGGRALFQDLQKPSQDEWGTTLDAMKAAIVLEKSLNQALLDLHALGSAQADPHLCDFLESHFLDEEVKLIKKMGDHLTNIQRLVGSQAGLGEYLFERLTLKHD
Chain of Thyrotropin-releasing hormone receptor (Homo sapiens) (P34981 whole entry, looked up): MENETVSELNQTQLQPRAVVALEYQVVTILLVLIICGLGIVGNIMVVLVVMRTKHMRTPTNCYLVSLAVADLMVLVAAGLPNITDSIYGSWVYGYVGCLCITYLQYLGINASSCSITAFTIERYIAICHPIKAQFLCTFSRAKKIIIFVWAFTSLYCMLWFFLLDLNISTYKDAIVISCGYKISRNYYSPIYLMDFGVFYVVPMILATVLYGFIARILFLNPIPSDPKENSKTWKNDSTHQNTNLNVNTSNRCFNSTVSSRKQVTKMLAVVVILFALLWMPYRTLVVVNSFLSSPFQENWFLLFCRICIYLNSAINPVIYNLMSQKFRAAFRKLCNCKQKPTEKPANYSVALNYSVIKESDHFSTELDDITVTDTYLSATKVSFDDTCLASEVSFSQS
Chain of RecQ-like DNA helicase BLM (Homo sapiens) (P54132 whole entry, looked up): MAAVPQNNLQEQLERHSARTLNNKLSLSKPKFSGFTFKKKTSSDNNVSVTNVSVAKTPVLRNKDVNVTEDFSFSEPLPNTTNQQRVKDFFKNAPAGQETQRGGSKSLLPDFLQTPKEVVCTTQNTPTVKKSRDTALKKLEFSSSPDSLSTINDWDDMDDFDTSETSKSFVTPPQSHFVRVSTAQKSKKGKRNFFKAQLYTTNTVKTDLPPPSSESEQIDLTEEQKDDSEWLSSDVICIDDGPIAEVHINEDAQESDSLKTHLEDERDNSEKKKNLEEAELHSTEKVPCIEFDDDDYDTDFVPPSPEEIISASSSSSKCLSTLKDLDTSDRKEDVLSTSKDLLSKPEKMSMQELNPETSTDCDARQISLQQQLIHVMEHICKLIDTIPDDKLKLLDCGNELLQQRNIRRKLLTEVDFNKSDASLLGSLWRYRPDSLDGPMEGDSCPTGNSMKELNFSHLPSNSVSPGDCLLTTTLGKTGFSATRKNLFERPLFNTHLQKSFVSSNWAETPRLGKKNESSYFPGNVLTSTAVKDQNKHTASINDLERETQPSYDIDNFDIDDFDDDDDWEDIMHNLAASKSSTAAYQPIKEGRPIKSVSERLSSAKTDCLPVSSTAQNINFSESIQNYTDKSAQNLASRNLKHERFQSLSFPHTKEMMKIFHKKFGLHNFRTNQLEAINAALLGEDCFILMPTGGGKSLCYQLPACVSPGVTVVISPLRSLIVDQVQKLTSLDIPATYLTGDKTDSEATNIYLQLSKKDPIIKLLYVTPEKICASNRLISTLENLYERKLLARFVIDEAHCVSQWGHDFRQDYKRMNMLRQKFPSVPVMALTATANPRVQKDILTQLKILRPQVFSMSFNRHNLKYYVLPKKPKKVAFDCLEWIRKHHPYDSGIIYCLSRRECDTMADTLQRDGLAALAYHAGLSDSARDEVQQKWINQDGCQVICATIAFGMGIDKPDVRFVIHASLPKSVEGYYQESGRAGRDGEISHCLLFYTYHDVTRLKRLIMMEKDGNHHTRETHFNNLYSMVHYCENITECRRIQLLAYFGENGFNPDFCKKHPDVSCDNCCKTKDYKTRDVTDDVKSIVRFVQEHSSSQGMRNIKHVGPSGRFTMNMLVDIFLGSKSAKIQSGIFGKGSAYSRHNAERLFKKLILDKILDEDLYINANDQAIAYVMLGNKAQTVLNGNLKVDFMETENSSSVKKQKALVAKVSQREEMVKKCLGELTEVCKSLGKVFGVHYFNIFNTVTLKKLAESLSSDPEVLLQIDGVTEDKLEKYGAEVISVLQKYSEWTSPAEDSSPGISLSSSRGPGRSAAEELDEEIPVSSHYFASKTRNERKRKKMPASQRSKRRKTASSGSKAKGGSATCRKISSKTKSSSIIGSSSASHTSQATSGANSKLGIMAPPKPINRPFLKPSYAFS
Chain of Thyrotropin receptor (Homo sapiens) (P16473 whole entry, looked up): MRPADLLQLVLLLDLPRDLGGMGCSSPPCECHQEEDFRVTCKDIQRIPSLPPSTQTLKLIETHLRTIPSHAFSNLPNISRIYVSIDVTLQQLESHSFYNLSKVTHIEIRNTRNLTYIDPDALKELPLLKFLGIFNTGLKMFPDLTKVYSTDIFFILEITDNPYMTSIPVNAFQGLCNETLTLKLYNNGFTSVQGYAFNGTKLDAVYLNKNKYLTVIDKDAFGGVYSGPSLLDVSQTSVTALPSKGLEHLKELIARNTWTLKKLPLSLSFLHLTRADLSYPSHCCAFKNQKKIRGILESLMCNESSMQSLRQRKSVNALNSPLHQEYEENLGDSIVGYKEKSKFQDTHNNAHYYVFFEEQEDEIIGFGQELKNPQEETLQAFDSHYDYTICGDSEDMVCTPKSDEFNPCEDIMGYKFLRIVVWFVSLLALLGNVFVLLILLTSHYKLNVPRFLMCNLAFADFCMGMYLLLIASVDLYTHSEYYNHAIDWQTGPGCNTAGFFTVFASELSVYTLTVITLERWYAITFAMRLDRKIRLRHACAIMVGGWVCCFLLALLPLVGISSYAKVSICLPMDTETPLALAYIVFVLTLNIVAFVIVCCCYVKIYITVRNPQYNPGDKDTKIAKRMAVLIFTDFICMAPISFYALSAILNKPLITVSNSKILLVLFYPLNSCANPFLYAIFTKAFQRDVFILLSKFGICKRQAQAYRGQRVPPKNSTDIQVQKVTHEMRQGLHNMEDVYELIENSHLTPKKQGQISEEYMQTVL
Chain of M-phase phosphoprotein 8 (Homo sapiens) (Q99549 whole entry, looked up): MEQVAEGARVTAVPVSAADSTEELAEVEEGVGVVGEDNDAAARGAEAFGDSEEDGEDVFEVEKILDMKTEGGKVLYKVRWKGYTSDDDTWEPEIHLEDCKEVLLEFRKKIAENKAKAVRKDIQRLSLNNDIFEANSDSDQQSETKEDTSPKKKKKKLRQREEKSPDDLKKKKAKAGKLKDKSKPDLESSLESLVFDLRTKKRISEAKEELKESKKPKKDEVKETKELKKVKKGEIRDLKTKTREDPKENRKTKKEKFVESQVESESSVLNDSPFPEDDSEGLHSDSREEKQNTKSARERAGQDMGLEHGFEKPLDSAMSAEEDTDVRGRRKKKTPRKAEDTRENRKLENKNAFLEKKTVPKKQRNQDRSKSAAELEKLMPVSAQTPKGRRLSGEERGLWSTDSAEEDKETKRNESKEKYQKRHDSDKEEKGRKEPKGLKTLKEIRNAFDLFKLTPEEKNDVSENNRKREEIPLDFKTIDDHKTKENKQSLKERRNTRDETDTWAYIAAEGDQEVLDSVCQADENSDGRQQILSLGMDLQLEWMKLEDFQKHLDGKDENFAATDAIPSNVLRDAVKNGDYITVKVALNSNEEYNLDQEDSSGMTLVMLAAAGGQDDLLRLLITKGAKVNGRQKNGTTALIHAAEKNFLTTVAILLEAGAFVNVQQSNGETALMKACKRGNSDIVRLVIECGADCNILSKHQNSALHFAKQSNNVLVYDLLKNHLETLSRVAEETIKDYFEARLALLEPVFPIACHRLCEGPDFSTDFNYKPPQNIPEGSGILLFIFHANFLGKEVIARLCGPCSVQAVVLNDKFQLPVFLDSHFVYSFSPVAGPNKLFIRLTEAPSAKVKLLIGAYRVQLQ
Chain of Galactokinase (Homo sapiens) (P51570 whole entry, looked up): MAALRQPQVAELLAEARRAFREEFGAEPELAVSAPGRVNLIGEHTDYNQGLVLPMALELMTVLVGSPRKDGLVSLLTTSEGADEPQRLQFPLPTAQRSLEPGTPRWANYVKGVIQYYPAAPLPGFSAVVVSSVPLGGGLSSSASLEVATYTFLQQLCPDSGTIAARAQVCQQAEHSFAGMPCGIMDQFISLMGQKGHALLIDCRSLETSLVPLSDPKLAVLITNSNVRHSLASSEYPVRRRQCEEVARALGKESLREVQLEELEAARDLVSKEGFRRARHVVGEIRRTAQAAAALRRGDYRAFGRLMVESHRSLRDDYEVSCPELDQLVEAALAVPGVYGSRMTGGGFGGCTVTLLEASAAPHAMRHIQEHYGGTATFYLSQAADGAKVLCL
Chain of DNA repair nuclease/redox regulator APEX1 (Homo sapiens) (P27695 whole entry, looked up): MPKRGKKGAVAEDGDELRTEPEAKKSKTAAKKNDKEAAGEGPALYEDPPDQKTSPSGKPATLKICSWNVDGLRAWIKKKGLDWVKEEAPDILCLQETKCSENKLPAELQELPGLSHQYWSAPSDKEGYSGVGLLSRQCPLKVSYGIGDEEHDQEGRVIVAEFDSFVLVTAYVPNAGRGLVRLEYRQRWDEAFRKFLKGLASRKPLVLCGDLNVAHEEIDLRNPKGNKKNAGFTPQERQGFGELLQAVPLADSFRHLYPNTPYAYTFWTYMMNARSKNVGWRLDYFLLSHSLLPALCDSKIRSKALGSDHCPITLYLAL

Consider `Cn1cnc2c(NC3CCCC3)ncnc21`, for which the max response in [1] was -21%. Moreover, the Potency result in experiment [2], in experiment [3], in [4], in [5], in experiment [6] and in experiment [7] was “inactive” in each case. Besides, the Potency entry in [8], in [10], in [11], in experiment [12], in experiment [13] and in experiment [14] was “inactive” throughout. Moreover, the Potency result in experiment [19] and in experiment [20] was “inactive” throughout. Also, the call in [9], in experiment [15], in experiment [17] and in experiment [18] was inactive. The activation in experiment [16] is 0.875% (inactive).
